Values of other authors in publication PMC11062922 (Nature Chemical Biology, 2023).

Columns and labels:
[1] = tested on: JAK1(JH2domain-pseudokinase)
[2] = tested on: JAK2(JH1domain-catalytic)
[3] = tested on: RSK1(Kin.Dom.1-N-terminal)
[4] = tested on: RSK3(Kin.Dom.1-N-terminal)
[5] = tested on: TYK2(JH2domain-pseudokinase)

Measured: KINOMEScan

COc1cc(Nc2ncc3c(C)nc(-c4cc5ccccc5[nH]4)n3n2)cc(OC)c1OC [GW869516X]
active: AMPK-alpha1 89% | AMPK-alpha2 61% | BLK 60% | CIT 100% | CLK1 88% | CLK2 75% | CSNK2A1 96.4% | CSNK2A2 99.7% | DDR1 52% | DDR2 52% | DYRK1A 85% | DYRK1B 81% | EPHB1 58% | FLT3-autoinhibited 75% | FLT3 96.3% | GCN2(Kin.Dom.2,S808G) 88% | HIPK1 79% | INSRR 53% | [1] 98.5% | [2] 54% | KIT 72% | LCK 71% | MAP3K4 52% | MEK5 78% | MERTK 56% | MLK1 93.8% | MLK2 89% | MLK3 87% | NEK11 86% | NEK2 70% | NEK3 89% | NEK5 99% | NEK6 99.6% | NEK7 99.7% | NEK9 90% | PAK3 69% | PIP5K1C 89% | PIP5K2C 90.3% | PKAC-beta 51% | [3] 91.7% | [4] 66% | SLK 63% | SRC 90.1% | STK16 86% | SYK 53% | TBK1 58% | [5] 82% | ULK2 51% | WEE2 85%
